Source: PubChem BioAssay (National Center for Advancing Translational Sciences (NCATS))
An excerpt weighted towards active compounds, which were near 7.6% of everything screened.
Gal4-VP16 FLuc: VP16 counterscreen qHTS for inhibitors of ROR gamma transcriptional activity. Drosophila S2 Gal4-VP16 UAS-luciferase, luminescence, 20 h. Potency, µM (doses to about 53.6 µM), for inactives: at the highest dose activity, negative = inhibition, most hits filed as inhibitors. hit rate 3.5% among 310,000. AID 2546, 2010;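 note: Gal4-VP16 expression switched on by copper sulfate through the metallothionein promoter; potency is the fitted concentration of half-maximal effect; % is set by controls: 0 for no effect and ±100 for the full control effect; nearly all actives have a fitted effect of over 50% in size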
BRCA1 expr act: qHTS Assay to Identify Small Molecule Activators of BRCA1 Expression | hit rate 1.1% among 380,000 | Potency, µM (top dose mostly 46.1 µM), for inactives: at the highest dose activation, most hits filed as activators | MCF7-BRCA1-FFLuc reporter, luminescence, 48 h; response scale: scaled: vehicle 0%, 10 µM genistein 100%; note: potency is the fitted concentration of half-maximal effect; nearly all actives have a fitted effect of over 80% in size
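Cells: MCF7-BRCA1-FFLuc, 2000/well. Exposure: 48 h, 37 °C, 5% CO2. Read: luminescence, 15 min post-substrate. Controls: genistein 10 microM (maximal activation), DMSO (neutral).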
Giardia kill: Small Molecules that selectively kill Giardia lamblia: qHTS. hit rate 0.15% among 340,000. activity change, % at 7.66 µM, hits read low. Giardia lamblia trophozoite viability; in the data active = activity change below about -80%; inconclusive = between about -30% and that limit;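 note: parasites exposed to compound for two days anaerobically before the ATP read; % is set by controls: 0 for no effect and ±100 for the full control effect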
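Luminescence from cellular ATP indicates surviving trophozoites (100 cells/well) following 48 hrs anaerobic compound treatment at 37 deg C; signal develops 15-30 min at room temperature.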
RORg inh: qHTS for inhibitors of ROR gamma transcriptional activity | Nuclear receptor ROR-gamma (Mus musculus), P51450 | Drosophila S2 Gal4-RORgamma UAS-luciferase reporter, 20 h | Potency, µM (titrated, usually from 53.6 µM), for inactives: at the highest dose activity change, negative = inhibition, actives largely listed as inhibitors | hit rate 5.4% among 310,000; note: potency is the fitted concentration of half-maximal effect; % is set by controls: 0 for no effect and ±100 for the full control effect; nearly all actives have a fitted effect of over 60% in size
Target sequence (P51450 whole entry, looked up, the tested form may be a part): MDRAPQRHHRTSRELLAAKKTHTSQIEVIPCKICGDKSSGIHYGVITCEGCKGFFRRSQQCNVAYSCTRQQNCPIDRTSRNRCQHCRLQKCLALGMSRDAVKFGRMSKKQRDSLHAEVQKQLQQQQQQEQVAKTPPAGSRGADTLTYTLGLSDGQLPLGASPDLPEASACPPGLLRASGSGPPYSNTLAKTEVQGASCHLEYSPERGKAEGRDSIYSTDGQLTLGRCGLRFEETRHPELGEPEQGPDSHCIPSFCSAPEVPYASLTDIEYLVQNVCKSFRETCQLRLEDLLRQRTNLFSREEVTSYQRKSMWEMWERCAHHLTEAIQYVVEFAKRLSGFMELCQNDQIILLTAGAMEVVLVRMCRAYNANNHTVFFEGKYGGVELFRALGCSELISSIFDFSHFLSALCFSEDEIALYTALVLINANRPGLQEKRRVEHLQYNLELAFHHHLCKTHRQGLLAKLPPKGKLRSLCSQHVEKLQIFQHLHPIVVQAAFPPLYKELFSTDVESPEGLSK
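Read-out: Photinus luciferase luminescence; inhibitors lower reporter signal. Insect Schneider cells with Gal4-ROR gamma fusion under metallothionein promoter, UAS reporter; 700 uM final copper sulfate induction, 20 hr, ambient temperature.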
p53 reactivator: qHTS assay for re-activators of p53 using a Luc reporter | H1299 p53-A138V BP100-luciferase reporter, luminescence, 24 h | Potency, µM (highest dose often 92.2 µM), for inactives: at the highest dose activity change, positive = activation, hits mostly activators | hit rate 0.063% among 320,000 | AID 504706, 2011; note: potency is the fitted concentration of half-maximal effect; % of control where 0% means no effect; nearly all actives have a fitted effect of over 45% in size
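p53-null H1299 cells stably carrying temperature-sensitive p53-A138V and a BP100-luciferase reporter were pinned with compounds (4-point, 1:5 series) and held 24 hrs at 37 deg C. Luminescence was read 10 min after detection reagent.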
ELG1 DNA repair: qHTS screen for small molecules that inhibit ELG1-dependent DNA repair in human embryonic kidney (HEK293T) cells expressing luciferase-tagged ELG1; HEK293T ELG1-luciferase reporter, luminescence, 16 h; DNA damage induced by 5-fluorouridine; Potency, µM (highest dose often 46.1 µM), for the others: at the highest dose activity change, negative = inhibition, usual class: inhibitors; hit rate 2.3% among 330,000; AID 504467, 2011; note: potency is the fitted concentration of half-maximal effect; % is set by controls: 0 for no effect and ±100 for the full control effect; nearly all actives have a fitted effect of over 55% in size
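Quantitative HTS, concentration-response format. 2,000 cells/well co-treated with 5-fluorouridine and compound, 16 hr in 5% CO2 at 37 °C; ONE-Glo luminescence read after 30 min.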
* hit, by the source's call; ? = inconclusive; · = no result given; [ ] = dose if it differs, or a comment. Unless noted, calls come from the whole dose curve; as a rule, active = well fitted curve in the direction sought with a large enough effect; inconclusive = small, poorly fitted or top-dose-only effect, or another doubt; inactive = no such curve, though single readings can be large; an effect the other way counts as inactive or inconclusive.

SMILES	Gal4-VP16 FLuc	BRCA1 expr act	Giardia kill	RORg inh	p53 reactivator	ELG1 DNA repair
COc1cccc(C2CNC3(CCCC(C)C3)c3[nH]c4ccccc4c32)c1OC (stereo not given)	7%	-28%	18	-21%	19%	-1%
COc1ccc2oc(C(=O)OCC(=O)NC(=O)c3ccccc3)c(C)c2c1	-7%	-1%	-9	9%	2%	13%
COc1nnc(-c2ccc(N3CCCCC3)c(NC(=O)COc3ccccc3)c2)c2ccccc12	·	5%	9	·	·	·
CCc1cccc(CC)c1N1C(=O)CSCC1=O	·	6%	·	·	·	·
O=c1c2ccccc2nc(/C=C/c2ccc([N+](=O)[O-])cc2)n1CCCO	5%	-38%	-6	5%	-1%	18µM*
CCn1c(=O)cc(SCC(=O)NCc2cccc(Cl)c2)c2ccccc21	·	-56%	·	·	·	·
CC1=CC2=NC(=O)/C(=C\c3cccn3CCOc3cccc(C)c3)C(=N)N2O1	?	-31%	7	16µM*	-4%	23µM*
Cc1ccsc1/C=N\NC(=O)Cn1nnc2ccccc21	?	-38%	-3	14µM*	23%	-3%
O=C(OCc1ccccc1)N1CCC2CC1c1cc(N3CCN(S(=O)(=O)c4cccc(C(F)(F)F)c4)CC3)ccc12 (stereo not given)	·	8%	·	·	·	·
Cn1cccc1/C=C1\SC(=Nc2cccc(O)c2)NC1=O	?	65%	-8	3.2µM*	12%	?
CC[C@]12c3[nH]c4ccccc4c3CCN1C(=O)C(CC(=O)NCc1cccc(C(F)(F)F)c1)C[C@@H]2C(=O)N1CCN(C(=O)c2ccco2)CC1 (stereo not given in full)	·	-17%	-7	·	-14%	?
CCCn1nnnc1NC(=O)c1cccs1	2.8µM*	-2%	0	0.89µM*	-1%	7%
Cc1c(N=Cc2ccccn2)c(=O)n(-c2ccccc2)n1C	6%	-9%	12	-2%	0%	10%
O=C(NNc1nc(-c2ccccc2)cs1)c1ccccc1	4µM*	-60%	-1	5µM*	7%	?
CCOC(=O)N1CCN(S(=O)(=O)c2c(C)[nH]c(=O)[nH]c2=O)CC1	·	7%	10	3%[0.365 µM]	-5%	9%
Fc1ccc(/C=N/NC(=S)Nc2cccnc2)cc1	0.35µM*	3%	0	4.5µM*	-5%	5%
COc1ccc(-n2c(COc3ccc(C)cc3)nnc2SCC(=O)O)cc1	-5%	2%	21	14%	?	?
CN1CCN(c2ncc3nc(-c4cccc(C#N)c4)c(=O)n(Cc4ccc(F)cc4)c3n2)CC1	20µM*	·	·	?	·	·
O=C(Nc1ccc(N2CCN(C(=O)c3ccc(Cl)cc3)CC2)cc1)c1cc2ccccc2o1	-13%	-21%	-15	-16%	7%	?
CC(C)CC(=O)Nc1ccc2c(c1)OCO2	-9%	6%	-10	6%	7%	18%
CN(C)S(=O)(=O)c1cccc(C(=O)NC(=S)N(CCC#N)Cc2cccnc2)c1	-25%[10 µM]	-2%	3	2µM*	-2%	10%
Cc1nc(C(=O)NCC(=O)c2ccccc2)c(C(F)(F)F)o1	1%	-2%	-19	1%	0%	-24%
CC(=O)c1cccc(NC(=O)Nc2ccc3c(c2)OCO3)c1	?	11µM*	10	-41%	25%	?
Cc1ccc(C(=O)NCC(=O)Nc2cc(C)ccn2)cc1	·	33%	4	·	17%	?
O=C(NCc1cccnc1)c1nc(-c2ccc(C(F)(F)F)cc2)no1	3.2µM*	-30%	6	?	-1%	?
SMILES	Gal4-VP16 FLuc	BRCA1 expr act	Giardia kill	RORg inh	p53 reactivator	ELG1 DNA repair
CCOc1ccc(-c2[nH]ncc2Oc2ccccc2OCC)c(O)c1	?	-79%	15	10µM*	2%	-22%
CCCCOC(=O)c1ccc(Nc2ncnc3nc[nH]c23)cc1	-7%	10µM*	-24	19%	19%	?
Cc1c(C(=O)NCc2ccc3c(c2)OCO3)oc2ccc(S(=O)(=O)N3CCC(C)CC3)cc12	3%	-51%	7	6%	-2%	8.2µM*
COc1ccc(OC)c(/C(O)=C/C(=O)C(=O)Nc2cc(C)cc(C)c2)c1	18µM*	-16%	-2	2.5µM*	0%	?
CNC(=O)COC(=O)CCC(=O)c1cccs1	-3%	-4%	1	2%	3%	2%
CC(C)C(=O)NCCc1nc(-c2ccccc2)no1	·	21%	-3	·	·	·
CCc1cc2c(=O)n(CCC(C)C)c(=S)[nH]c2s1	1.4µM*	-47%	7	0.2µM*	-2%	?
COc1ccc(C(=O)Nc2cccc(-c3cnc4ccccc4n3)c2)cc1	3%	4µM*	3	19%	25%	-15%
CN=c1scc(-c2cccs2)n1/N=C/c1ccccc1O	-10%	-113%	?	27%[10 µM]	-28%	5.2µM*
COc1ccccc1/C=C/C=N/NC(=O)c1ccncc1	11µM*	0%	21	5.6µM*	13%	4%
O=C(c1cc(-c2ccccc2Cl)nc2ccccc12)N1CCN(c2ccccc2O)CC1	·	-61%	1	·	-15%	13µM*
O=C(Nc1cccc(-c2cnc3ccccc3n2)c1)c1ccncc1	-26%	?	-10	-16%	-2%	?
CCOc1ccc(NC(=O)C2CCC(CNc3c(N4CCCCC4)c(=O)c3=O)CC2)cc1 (stereo not given)	10%	-7%	5	2%	-11%	?
COc1ccc(NC(=O)CSc2nncs2)cc1S(N)(=O)=O	9%	8%	-22	15%	15%	?
CCCCCC(=O)Nc1ccc2ccccc2c1	18%	2.8µM*	13	-6%	?	?
CN(CC(=O)Nc1ccccc1C(=O)NC1CC1)Cc1ccc(Cl)s1	·	6%	13	·	2%	-26%
Cc1ccc2c(c1)NCC(C(=O)NC1CCCCC1)O2 (stereo not given)	3%	50%	5	?	3%	20%
